This note sets out measurements from PubChem BioAssay AID2156 (Johns Hopkins Ion Channel Center, 2009).

About 3,400 (1.1%) of roughly 310,000 compounds were called active. Only a selection was taken, and actives are over-represented in it overall. Values without a mark were called inactive.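 The calls were made as follows: active = fluorescence ratio B-score at most minus 3 library SDs, with starting brightness B-score within 2 library SDs (cut at about -5.5 in these data); inactive = the rest, inconclusive results apart.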

The target in the assay is Potassium voltage-gated channel subfamily KQT member 2 (Rattus norvegicus) (UniProt O88943). The assay is described as follows: KCNQ2 channel blockers in CHO-K1 cells – cell-based, FluxOR thallium flux, B-score, primary screen (AID 2156). The conditions noted are these: 20 min, at 10 µM; active compounds read low.
Potassium voltage-gated channel subfamily KQT member 2 (Rattus norvegicus), sequence (O88943 whole entry, looked up): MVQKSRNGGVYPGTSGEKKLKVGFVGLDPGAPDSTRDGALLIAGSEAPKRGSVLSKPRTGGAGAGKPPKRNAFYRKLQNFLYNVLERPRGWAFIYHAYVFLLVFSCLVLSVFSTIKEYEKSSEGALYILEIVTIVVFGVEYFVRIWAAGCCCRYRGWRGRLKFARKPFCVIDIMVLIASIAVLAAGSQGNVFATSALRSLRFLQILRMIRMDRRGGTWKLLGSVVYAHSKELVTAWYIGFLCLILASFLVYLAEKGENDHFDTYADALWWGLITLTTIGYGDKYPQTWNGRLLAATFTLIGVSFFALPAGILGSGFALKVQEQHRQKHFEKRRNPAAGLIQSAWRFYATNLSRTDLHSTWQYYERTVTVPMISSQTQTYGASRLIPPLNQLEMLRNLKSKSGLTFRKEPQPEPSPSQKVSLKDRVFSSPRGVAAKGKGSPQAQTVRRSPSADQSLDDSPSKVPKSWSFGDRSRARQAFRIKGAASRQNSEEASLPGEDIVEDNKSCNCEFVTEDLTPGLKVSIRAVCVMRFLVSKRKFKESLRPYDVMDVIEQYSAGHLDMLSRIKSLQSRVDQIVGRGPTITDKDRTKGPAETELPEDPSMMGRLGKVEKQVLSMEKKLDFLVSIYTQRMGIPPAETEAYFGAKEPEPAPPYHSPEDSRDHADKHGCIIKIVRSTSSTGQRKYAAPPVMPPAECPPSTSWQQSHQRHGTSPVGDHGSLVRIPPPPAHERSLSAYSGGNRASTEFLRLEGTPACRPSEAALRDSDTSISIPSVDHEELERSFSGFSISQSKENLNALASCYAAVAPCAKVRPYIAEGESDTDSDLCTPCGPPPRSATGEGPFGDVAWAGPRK
In the case of `O=C(Nc1cc(Cl)ccc1N1CCOCC1)c1ccc(N2CCCC2=O)cc1`, the B-score result was “inactive”.
Regarding `Cc1cc(CNC(=O)c2cccc([N+](=O)[O-])c2)c2ccccc2n1`, the B-score result was “inactive”.
On to `Cc1c(CN2CC[C@@H](N3CCN(c4ccccn4)CC3)[C@H](O)C2)[nH]c2ccc(F)cc12`, for which the B-score is -0.01.
For `Cc1ccc(N2CC(C(=O)N3CCC4(CC3)CC(=O)c3ccccc3O4)CC2=O)cc1C` (stereo not given), the B-score entry was “inactive”.
Turning to `Cc1ccc(-c2cnc(NC(=O)CCC(=O)N(C)Cc3ccccc3)n2C)cc1`, the B-score is -7.93 (active).
The value for `CC1=C(C(=O)Nc2ccccc2)C(c2ccco2)C(C#N)=C(SCC(N)=O)N1` (stereo not given) was “inactive”; that for `CCOc1ccccc1-c1cc(C(=O)N2CCOCC2)c2ccccc2n1` was “inactive”.
As for `COC(=O)c1sccc1NC(=O)c1cc(OC)c(OC)c(OC)c1`, the B-score result was “inactive”.
The value for `CC(C)(C)[C@H]1C=C(C(=O)NCc2ccccc2)O[C@@H](OCc2ccc(CO)cc2)C1` was -1.3.
As to `CC1CN(c2nc(-c3ccccc3)nnc2-c2ccccc2)CC(C)O1` (stereo not given), the B-score was -6.3 (active).
For `CCCn1c(C)cc(/C=C(\C#N)C(=O)OCC(=O)N(C)c2c(N)n(Cc3ccccc3)c(=O)[nH]c2=O)c1C` the value was -0.77; for `O=C(c1ccc(Cl)s1)N(Cc1nnc(-c2ccccc2Cl)o1)C1CC1`, -0.68; for `O=C1Nc2cc(C(=O)N3CCC(N4CCCCC4)CC3)ccc2S/C1=C\c1ccccc1`, -6.65 (active).
For the compound `Cc1cc(C)cc(NC(=O)COc2coc(CN3CCN(c4ccccc4)CC3)cc2=O)c1`, the B-score entry was “inactive”.
Regarding `CC(Oc1ccc(Br)cc1)C(=O)NCC(c1ccco1)N1CCCCC1` (stereo not given), the B-score was -2.11.
On to `COC(=O)c1ccc(N2CCOCC2)c(NC(=O)c2ccc3c(c2)OCCO3)c1`, for which the B-score result was “inactive”.
`O=C(Nc1ccc(S(=O)(=O)N2CCCCC2)cc1)C1CCN(C(=O)c2ccc(F)cc2)CC1`: the B-score was -0.91.
Consider `Cc1ccccc1NC(=O)Nc1ccccc1N1CCCCC1`, for which the B-score result was “inactive”.
As for `COc1ccc(C(CNC(=O)c2cccc(S(=O)(=O)Nc3ccccc3Cl)c2)N2CCOCC2)cc1` (stereo not given), the B-score entry was “inactive”.
In the case of `COc1ccccc1-c1nc(SC)n[nH]1`, the B-score was -0.1.
Regarding `CCOc1ccc(NS(=O)(=O)c2ccc(C(=O)NC3CCN(Cc4ccccc4)CC3)cc2)cc1`, the B-score entry was “inactive”.
On to `CC1CCN(C(=O)COC(=O)c2cc(S(=O)(=O)N3CCOCC3)ccc2Cl)CC1`, for which the B-score entry was “inactive”.
The value for `COC(=O)C1=C(C)N(C(C)c2ccccc2)C(=O)/C1=C\c1ccco1` (stereo not given) was -8.53 (active).
As for `Cc1ccc(OCC(=O)NC(C)c2ccccc2)cc1C` (stereo not given), the B-score is -1.87.
For the compound `Cc1ccc(S(=O)(=O)CC(=O)NC(C)c2ccccc2)cc1` (stereo not given), the B-score was -0.01.
On to `CC(C)CC(N=C1NC(C)(C)Cc2ccccc21)C(=O)O` (stereo not given), for which the B-score is -0.08.
For `COc1ccccc1-c1n[nH]c2c1[C@H](C)CC[C@H]2C(C)C`, the B-score was -10.1 (active).
Consider `CCN(CC)S(=O)(=O)c1ccc(N2CCOCC2)c(NC(=O)C2COc3ccccc3O2)c1` (stereo not given), for which the B-score is -6.56 (active).
As for `O=C(NC1CCCCC1)C1c2ccccc2C(=O)N1Cc1ccco1` (stereo not given), the B-score entry is “inactive”.
Turning to `CCOc1cc(N2CCOCC2)c(OCC)cc1NC(=O)COc1cccc(Cl)c1`, the B-score entry is “inactive”.
For `OCCCNc1nc(-c2ccccc2)c2cc(Cl)ccc2n1` the value was “inactive”; for `CNS(=O)(=O)c1cccc(C(=O)NCC2CCCCC2)c1`, “inactive”; for `COc1ccc(-c2ccc3nnc(SCC(=O)Nc4ccc(NC(C)=O)cc4)n3n2)cc1`, -0.47.
For `CC1CN(C(=O)COC(=O)c2cccc(NS(=O)(=O)c3ccccc3)c2)CC(C)O1` (stereo not given), the B-score result is “inactive”.
In the case of `COc1ccc(N2CC(NS(=O)(=O)c3ccc4ccccc4c3)CC2=O)cc1` (stereo not given), the B-score was -0.16.
`Cc1ccc(N2C(=O)C3C(c4ccccc4)(C2=O)C3(c2ccccc2)c2ccccc2)cc1` (stereo not given): the B-score is -9.48 (active).
On to `Cc1cc(Nc2ccc(Br)cc2)nc2ccccc12`, for which the B-score result was “inactive”.
As to `CCc1ccc(C(=O)NC(=S)Nc2ccccc2N2CCOCC2)cc1`, the B-score is -5.43.
As for `Cc1ccc(N=C2SCCCN2C(=O)c2cccc(N3C(=O)CCC3=O)c2)cc1Cl`, the B-score entry is “inactive”.
Consider `O=C(COc1cccc(Cl)c1)NCc1ccccc1`, for which the B-score result was “inactive”.
Consider `COc1ccccc1CCC(=O)NNC(=O)c1ccncc1`, for which the B-score is -1.15.
Regarding `O=C(CN1CCCCCC1)N1c2ccccc2Sc2ccc(C(F)(F)F)cc21`, the B-score is -3.82.
On to `Cc1ccc2nnn(Cc3cccc(C(C)(C)C)c3O)c2c1`, for which the B-score is -2.09.
Regarding `Cc1ccc(C(=O)NNC(=O)C(C)Oc2ccc3ccccc3c2)o1` (stereo not given), the B-score result is “inactive”.
The value for `Cc1ccc(S(=O)(=O)N(C)C)cc1NC(=O)COC(=O)c1c(C)noc1C` was -0.34; that for `C=CCOC(=O)C1=C(C)OC(N)=C(C#N)C1c1ccc(F)cc1` (stereo not given) was “inactive”; that for `CN(Cc1c(F)cccc1Cl)C(=O)CNC(=O)c1ccc2c(c1)OCO2` was -1.89.
As for `CCOc1cc(C(C(=O)NCC2CCCO2)N(C(=O)Cn2nnc3ccccc32)c2cccc(OC)c2)ccc1O` (stereo not given), the B-score result is “inactive”.
In the case of `COc1cc(OC)cc(C(=O)NNC(=O)CNC(=O)c2ccc(Br)o2)c1`, the B-score is -1.49.
For `N#Cc1cccc(OC(=O)c2ccc3c(=O)n4c(nc3c2)CCC4)c1`, the B-score is -0.01.
For `CCOn1c(SC(C)C)nc2ccccc2c1=O`, the B-score was -2.44.
On to `CC1CCC(NC(=O)C2c3ccccc3C(=O)N2Cc2ccc3c(c2)OCO3)CC1` (stereo not given), for which the B-score is -6.13 (active).
Take `COc1ccc(CCNc2nc(-c3cccc(NC(C)=O)c3)cs2)cc1OC`: the B-score was -0.02.
For the compound `CCc1noc(C)c1C(=O)Nc1nc(-c2ccccc2)cs1`, the B-score was -0.22.
As to `Cc1ccc(S(=O)(=O)Oc2ccc(/C=N/NC(=O)c3ccncc3)cc2)cc1`, the B-score is -0.5.
For `O=C(c1cc2ccccc2o1)N1CCN(c2cccc(C(F)(F)F)c2)CC1`, the B-score is -0.25.
With `Cc1cc(Cl)c2oc(C(=O)N3CCC(O)(c4ccccc4)CC3)c(C)c2c1`, the B-score was -2.12.
On to `C=CS(=O)c1sc(Cl)c(N2CCOCC2)c1[N+](=O)[O-]` (stereo not given), for which the B-score was -15.5 (active).
Consider `O=C(Nc1ccccc1[N+](=O)[O-])C1C(c2ccccc2)=C1c1ccccc1`, for which the B-score is -5.88 (active).
`COc1ccc(Cl)cc1NC(=O)COC(=O)C(CC(C)C)N1C(=O)C2CC=CCC2C1=O` (stereo not given): the B-score is -5.8 (active).
